Results filed as inconclusive are left out. Entries that show only a call come without a potency. Values without a mark were called inactive. Activity calls are given as the source filed them. The call rests on the fitted dose curve; in most records, active means well fitted cell-killing curve with a large enough effect in the repeat runs; inconclusive means weak or mixed curves, or effect the other way; inactive means no such curve, though single readings can be large or run the other way.
Potency means the concentration at half of the fitted maximal effect.

The nature of this assay: qHTS assay to identify small molecule antagonists of the sonic hedgehog signaling (Shh) pathway - cell viability counter screen (AID 1259367). Further: nearly all actives have a fitted effect of over 55% in size. The note with it: NIH/3T3 Gli1-Luc viability, CellTiter-Fluor, 24 h; series mostly up to 92.4 µM. Put shortly:
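Seed 3T3 Gli1-Luc cells at 2,000 per well; incubate 4 hr; add compound in DMSO, then conditioned medium; incubate at 37C with 5% CO2; add CellTiter-Fluor after 23 hr; read fluorescence 1 hr later.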
In general terms: qHTS replaces the single test concentration by a dilution series.
Regarding `CCCCCCOC(=O)C(C)C`, the Potency entry was “inactive”.
On the same count and under the same terms, for `C[C@@H]1C[C@H]2[C@@H]3CCC4=CC(=O)C=C[C@]4(C)[C@@]3(F)[C@@H](O)C[C@]2(C)[C@H]1C(=O)CO` the value was “inactive”; for `CC(C)(C)C(=O)O`, “inactive”; for `CC(C)C(OC(=O)c1ccccc1)C(C)(C)COC(=O)c1ccccc1` (stereo not drawn), “inactive”.
Consider `CCCCCCOC(=O)CCCCCCCC(=O)OCCCCCC`, for which the Potency entry is “inactive”.
On the same count and under the same terms, for `O=C(c1ccc(O)cc1)c1ccc(Cl)cc1` the value was “inactive”; for `C[C@@H]1C[C@H]2[C@@H]3CCC4=CC(=O)C=C[C@]4(C)[C@@]3(F)[C@@H](O)C[C@]2(C)[C@@]1(O)C(=O)CO`, “inactive”; for `O=C(N[C@@H](c1ccccc1)[C@@H]1CCCCN1)c1cccc(C(F)(F)F)c1Cl`, 54.5 µM (active).
In the case of `CC[C@H](NC(=O)c1cc(F)ccc1NS(=O)(=O)c1cccc2cccnc12)c1ccccc1`, the Potency result was “inactive”.
Still for that read-out and setting: the entry for `Cc1ccc(Nc2nccc(N(C)c3ccc4c(C)n(C)nc4c3)n2)cc1S(N)(=O)=O` is “inactive”; for `CO[C@H]1O[C@H](CO)[C@@H](O)[C@H](O)[C@H]1O` it is “inactive”; for `C=CCOC(=O)/C=C\C(=O)OCC=C` it is “inactive”.
Same read-out and setting: the entry for `CC1(C)C2=CCCC(C)(C)[C@]23CC[C@H]1C3` is “inactive”.
Turning to `CC1C2CC(CC2C2CCCC(O)C2)C1(C)C` (stereo not drawn), the Potency result was “inactive”.
The same measure, in the same setting: the entry for `CCOC(=O)N1CCC(n2c(=O)[nH]c3cc(Cl)ccc32)CC1` is “inactive”.
For `C=CC(=C)CCCC(C)(C)OC(C)=O`, the Potency result was “inactive”.
Still for that read-out and setting: the entry for `Cc1cnc(C)c(C)n1` is “inactive”.
For `OC(CCCN1CCCCC1)(c1ccccc1)c1ccccc1`, the Potency entry was “inactive”.
Same read-out and setting: for `CO[C@H]1C=CO[C@@]2(C)Oc3c(C)c(O)c4c(O)c(c5c(c4c3C2=O)=NC2(CCN(CC(C)C)CC2)N=5)NC(=O)/C(C)=C\C=C/[C@H](C)[C@H](O)[C@@H](C)[C@@H](O)[C@@H](C)[C@H](OC(C)=O)[C@@H]1C` the value was 23.8 µM (active); for `O=C(N/N=C/c1ccc([N+](=O)[O-])o1)c1ccc(O)cc1`, 18.8 µM (active).
For the compound `[O]=[Bi]`, the viability change, negative = cytotoxic is -5.4% [at 8.39 µM].
In the case of `Cc1cc2nc3ccc(=[N+](C)C)cc-3sc2cc1N`, the Potency entry is “inactive”.
Same read-out and setting: for `CCc1cccc(N(C)C(N)=Nc2cccc3ccccc23)c1` the value was “inactive”; for `CCCCCCCC/C=C\CCCCCCCC(=O)OC(CO)CO`, “inactive”.
In the case of `C[C@]12CCC(=O)C=C1C=C[C@@H]1[C@@H]2CC[C@@]2(C)[C@H]1CC[C@@]21CCC(=O)O1`, the Potency result was “inactive”.
Take `Cc1cc(S(=O)(=O)O)ccc1N=Nc1c(O)ccc2ccccc12`: the Potency is 27.3 µM (active).
For the compound `CCC(Cc1ccccc1)(C(=O)c1ccc(N2CCOCC2)cc1)N(C)C` (stereo not drawn), the Potency result is “inactive”.
With `C=CC(=O)NCOCC(C)C`, the Potency entry was “inactive”.
As to `C=CC(C)(C)CC(=O)OC`, the Potency result is “inactive”.
For the compound `CC1(C)C(=O)N(Br)C(=O)N1Cl`, the Potency result was “inactive”.
For `CCNC(=O)N1CCN(CCCC(c2ccc(F)cc2)c2ccc(F)cc2)CC1`, the Potency entry was “inactive”.
As to `O=S(=O)(c1ccccc1)c1ccc(Cl)cc1`, the Potency result was “inactive”.
Consider `CC(=N\O)/C(C)=N/O`, for which the Potency result was “inactive”.

The values are drawn from PubChem BioAssay (Tox21).
